Assay results: PubChem BioAssay (NCATS)
Inconclusive results are not listed. Activity calls are given as the source filed them. Calls come from the whole dose curve; as a rule, active = well fitted curve in the direction sought with a large enough effect; inconclusive = small, poorly fitted or top-dose-only effect, or another doubt; inactive = no such curve, though single readings can be large; an effect the other way counts as inactive or inconclusive.

Legend:
[1] = Quantitative High-Throughput drug screen in 47 multiple myeloma cell lines against the NCATS MIPE library collection: ARP1_JJKsccF8 cell viability assay (AID 1918928; note: nearly all actives have a fitted effect of over 40% in size)
Method in brief: (§1)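 500 cells/well; MIPE 4.0 library pinned in; 48 h, 37 °C, 5% CO2; CellTiter-Glo ATP luminescence. Controls: DMSO = 100% viability, medium only = 0%.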

[2] = Quantitative High-Throughput drug screen in 47 multiple myeloma cell lines against the NCATS MIPE library collection: Karpas620_DSMZ cell viability assay (AID 1918959); note: nearly all actives have a fitted effect of over 30% in size
Method in brief: (§2)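 qHTS of the MIPE 4.0 collection: 500 myeloma cells/well, 48 h drug exposure at 37C in 5% CO2, then CellTiter-Glo for 5 min at room temperature before luminescence reading.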

[3] = Quantitative High-Throughput drug screen in 47 multiple myeloma cell lines against the NCATS MIPE library collection: KMM1_JCRB cell viability assay (AID 1918960); note: nearly all actives have a fitted effect of over 30% in size
Method in brief: as §1

[4] = Quantitative High-Throughput drug screen in 47 multiple myeloma cell lines against the NCATS MIPE library collection: JIM3_ECACC cell viability assay (AID 1918963; note: nearly all actives have a fitted effect of over 35% in size)
Method in brief: as §2

[5] = Quantitative High-Throughput drug screen in 47 multiple myeloma cell lines against the NCATS MIPE library collection: INA6_PLB cell viability assay (AID 1918965; note: nearly all actives have a fitted effect of over 55% in size)
Method in brief: (§3)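 Luminescent ATP measurement with CellTiter-Glo gives viability, scaled between DMSO-only wells (100%) and media-only wells (0%). Cells, 500 per well, faced library compounds for 48 hours at 37C.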

[6] = Quantitative High-Throughput drug screen in 47 multiple myeloma cell lines against the NCATS MIPE library collection: JIM1_ECACC cell viability assay (AID 1918964)
Method in brief: (§4)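 We plated 500 myeloma cells per well, pinned in MIPE 4.0 compounds, and incubated for 48 hours at 37C. ATP was then quantified with CellTiter-Glo, with DMSO and media-only wells defining 100% and 0%.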

[7] = Quantitative High-Throughput drug screen in 47 multiple myeloma cell lines against the NCATS MIPE library collection: JJN3_DSMZ cell viability assay (AID 1918966; note: nearly all actives have a fitted effect of over 50% in size)
Method in brief: as §4

[8] = Quantitative High-Throughput drug screen in 47 multiple myeloma cell lines against the NCATS MIPE library collection: KHM11_PLB cell viability assay (AID 1918962); note: nearly all actives have a fitted effect of over 35% in size
Method in brief: as §2

[9] = Quantitative High-Throughput drug screen in 47 multiple myeloma cell lines against the NCATS MIPE library collection: Karpas417_ECACC cell viability assay (AID 1918961); details: Karpas417 myeloma viability, CellTiter-Glo ATP luminescence, 48 h; viability (% of DMSO): at 45.8 µM (top of the series)
Method in brief: as §3

[10] = Quantitative High-Throughput drug screen in 47 multiple myeloma cell lines against the NCATS MIPE library collection: ARD_JJKsccE7 cell viability assay (AID 1918929)
Method in brief: as §4

Measured: Potency
Potency is the fitted concentration of half-maximal effect.

C[C@]12C=CC(=O)C=C1CC[C@@H]1[C@@H]2C(=O)C[C@@]2(C)[C@H]1CC[C@]2(O)C(=O)CO
inactive: [1] | [2] | [3] | [4] | [5]

COc1nc(N)nc2c1ncn2[C@@H]1O[C@H](CO)[C@@H](O)[C@@H]1O
inactive: [1] | [2] | [3] | [4] | [6]
active: [7] 13.2 µM

CC(C)OC(=O)C(C(=O)OC(C)C)=C1SC=CS1
inactive: [1] | [2] | [4] | [6] | [7]

CCCOc1ccc(C(=O)OCCN(CC)CC)cc1N
inactive: [1] | [2] | [3] | [4] | [5] | [7]

CN(C)CCc1c[nH]c2ccc(CS(=O)(=O)N3CCCC3)cc12
inactive: [1] | [2] | [4] | [6] | [7]
active: [8] 16.6 µM | [5] 0.0074 µM

NC(N)=NC(N)=NCCc1ccccc1
active: [1] 14.8 µM | [8] 16.6 µM | [4] 4.69 µM | [5] 20.9 µM

COc1ccc2c(c1)c(CC(=O)OCC(=O)O)c(C)n2C(=O)c1ccc(Cl)cc1
not listed: [8] | [9] | [10]
inactive: all other assays above

O=S(=O)(O)CCS
inactive: [1] | [2] | [3] | [5]

C[C@@H](NCCCc1cccc(C(F)(F)F)c1)c1cccc2ccccc12
inactive: [1] | [3]
active: [4] 13.2 µM

Cc1nnc(NS(=O)(=O)c2ccc(N)cc2)s1
active: [1] 20.9 µM | [2] 1.66 µM | [3] 1.18 µM | [5] 9.35 µM
inactive: [4]

CCCCCCNC(=O)n1cc(F)c(=O)[nH]c1=O
inactive: [2]
active: [1] 8.33 µM | [4] 16.6 µM | [5] 11.8 µM | [7] 23.5 µM

Cc1nnc(C(=O)NC(C)(C)c2nc(C(=O)NCc3ccc(F)cc3)c(O)c(=O)n2C)o1
inactive: [1] | [2] | [3] | [4] | [5]

Cc1cccc(Nc2ccncc2S(=O)(=O)NC(=O)NC(C)C)c1
inactive: [1] | [2] | [3] | [4] | [6]
active: [7] 20.9 µM

COc1cnc(NS(=O)(=O)c2ccc(N)cc2)nc1
inactive: [1] | [4]

C[C@@H]1CN(c2c(F)c(N)c3c(=O)c(C(=O)O)cn(C4CC4)c3c2F)C[C@H](C)N1
inactive: [1] | [2] | [3] | [4] | [6] | [5]

CC1(C)[C@H](C(=O)O)N2C(=O)C[C@H]2S1(=O)=O
inactive: [1] | [2] | [3] | [4] | [6] | [5]

NC(=O)c1ccc2[nH]ccc2c1
inactive: [1] | [2] | [4] | [6] | [5]

OCc1ccc(-c2nn(Cc3ccccc3)c3ccccc23)o1
active: [8] 2.64 µM
inactive: [1] | [3] | [4]

CCCCOc1ccc(CC(=O)NO)cc1
active: [1] 13.2 µM | [2] 18.7 µM

Cc1ccnc2c1NC(=O)c1cccnc1N2C1CC1
inactive: [1] | [2] | [6] | [7]

Nc1nc(N)nc(-c2cc(Cl)ccc2Cl)n1
inactive: [1] | [3] | [8] | [4] | [7]

O[C@@H](CNC[C@H](O)[C@H]1CCc2cc(F)ccc2O1)[C@@H]1CCc2cc(F)ccc2O1
active: [1] 14.8 µM | [2] 20.9 µM | [3] 16.6 µM | [8] 26.4 µM | [4] 23.5 µM | [5] 20.9 µM

COC(=O)Nc1nc2ccc(S(=O)c3ccccc3)cc2[nH]1 (centres undefined)
inactive: [2] | [3]
active: [1] 16.6 µM | [4] 20.9 µM | [5] 18.7 µM

CC(C(=O)O)c1ccc2c(c1)CC(=O)c1ccccc1S2 (centres undefined)
active: [9] 20.9 nM
inactive: [1] | [3] | [4] | [5]

CCOc1cc(N)c(Cl)cc1C(=O)NCC1CN(Cc2ccc(F)cc2)CCO1 (centres undefined)
inactive: [1] | [2] | [3] | [4] | [7]

CO[C@@H]1[C@@H](OC(N)=O)[C@@H](O)[C@H](Oc2ccc3c(O)c(NC(=O)c4ccc(O)c(CC=C(C)C)c4)c(=O)oc3c2C)OC1(C)C
active: [1] 0.935 µM | [4] 5.26 µM

CC(C)(Sc1cc(C(C)(C)C)c(O)c(C(C)(C)C)c1)Sc1cc(C(C)(C)C)c(O)c(C(C)(C)C)c1
active: [5] 4.69 µM
inactive: [1] | [2] | [7]

NC(=O)c1cccc(N)c1
inactive: [1] | [2] | [3] | [4] | [5]

CC(C)C1CCC(C(=O)N[C@H](Cc2ccccc2)C(=O)O)CC1 (some centres undefined)
inactive: [1] | [2] | [4] | [6]

S=P(N1CC1)(N1CC1)N1CC1
inactive: [1] | [2] | [4]
active: [7] 0.0118 µM

NCCCC(O)(P(=O)(O)O)P(=O)(O)O
inactive: [10] | [2] | [3] | [4]

CCCN[C@H]1CCc2nc(N)sc2C1
inactive: [4] | [6] | [5] | [7]

CC(=O)[C@H]1CC[C@H]2[C@@H]3CCC4=CC(=O)CC[C@]4(C)[C@H]3CC[C@]12C
inactive: [3]
active: [5] 16.6 µM

CC(N)C12CC3CC(CC(C3)C1)C2 (centres undefined)
not listed: [1] | [8] | [9]
inactive: all other assays above

CC(=O)[C@H]1CC[C@H]2[C@@H]3CC=C4C[C@@H](O)CC[C@]4(C)[C@H]3CC[C@]12C
inactive: [10] | [2] | [3] | [8] | [4]

CCN(CC)CC#CCOC(=O)C(O)(c1ccccc1)C1CCCCC1 (centres undefined)
inactive: [4]

CN(CCOc1ccc(CC2SC(=O)NC2=O)cc1)c1ccccn1 (centres undefined)
inactive: [3] | [8] | [4] | [5]
active: [2] 0.0019 µM

CC(C)NCC(O)c1ccc(NS(C)(=O)=O)cc1 (centres undefined)
inactive: [10] | [3] | [8] | [4]

COc1cccc(N(C)C(=S)Oc2ccc3c(c2)CCCC3)n1
inactive: [4]
active: [10] 23.5 µM | [5] 16.6 µM

O=C(O)c1cc(=O)[nH]c(=O)[nH]1
inactive: [10] | [2] | [3] | [8] | [4] | [5]

CC(C)Cn1cnc2c(N)nc3ccccc3c21
inactive: [2] | [4]
active: [10] 5.9 µM | [7] 18.7 µM

CCC(C)(C)c1ccc(CC(C)CN2C[C@@H](C)O[C@@H](C)C2)cc1 (some centres undefined)
inactive: [10] | [2] | [3] | [6]

O=P(O)(O)C(O)(Cc1cccnc1)P(=O)(O)O
inactive: [2] | [3] | [4]

N[C@@H](Cc1ccc(O)c(O)c1)C(=O)O
inactive: [10] | [2] | [3] | [4] | [6]

C[C@@H]1C[C@H]2[C@@H]3CCC4=CC(=O)C=C[C@]4(C)[C@@]3(Cl)[C@@H](O)C[C@]2(C)[C@@]1(OC(=O)c1ccco1)C(=O)CCl
active: [2] 16.6 µM | [8] 9.35 µM | [4] 9.35 µM | [6] 7.43 µM | [5] 2.96 µM | [7] 2.35 µM

CC1CC2C3CCC4=CC(=O)C=C[C@]4(C)[C@@]3(F)[C@@H](O)C[C@]2(C)[C@@]1(O)C(=O)CO (some centres undefined)
inactive: [4]
active: [8] 0.833 µM | [6] 0.0023 µM

CS(=O)(=O)c1ccc([C@@H](O)[C@@H](CO)NC(=O)C(Cl)Cl)cc1
active: [10] 13.2 µM | [4] 9.35 µM | [5] 11.8 µM
inactive: [2]

O=C(O)c1ccc(-n2nc(-c3ccccc3O)nc2-c2ccccc2O)cc1
active: [4] 18.7 µM | [6] 18.7 µM | [5] 18.7 µM

CC(C)OC(=O)OCOP(=O)(CO[C@H](C)Cn1cnc2c(N)ncnc21)OCOC(=O)OC(C)C
active: [10] 23.5 µM | [3] 20.9 µM | [4] 16.6 µM | [7] 18.7 µM

C[C@@H](CN1CC(=O)NC(=O)C1)N1CC(=O)NC(=O)C1
inactive: [3] | [4] | [6] | [7]
active: [5] 10.5 µM

O=S(=O)(c1cccc2cnccc12)N1CCCNCC1
inactive: [10] | [3]

CN1CCCC(n2nc(Cc3ccc(Cl)cc3)c3ccccc3c2=O)CC1 (centres undefined)
active: [1] 6.62 µM | [4] 14.8 µM | [5] 1.32 µM | [7] 2.96 µM

O=C(NCC1CN(c2ccc(N3CCOCC3=O)cc2)C(=O)O1)c1ccc(Cl)s1 (centres undefined)
active: [10] 23.5 µM
inactive: [4]

O=C(O)c1cccnc1
inactive: [10] | [2] | [3] | [4] | [5]
active: [8] 18.7 µM

CCOC(=O)c1ccc(C#Cc2ccc3c(c2)C(C)(C)CCS3)nc1
active: [4] 18.7 µM
inactive: [10] | [2] | [3] | [5]

CCn1cc(C(=O)O)c(=O)c2cc(F)c(N3CCN(C)CC3)cc21
active: [10] 0.0132 µM
inactive: [2] | [4]

COc1cc2c(Nc3ccc(Br)cc3F)ncnc2cc1OCC1CCN(C)CC1
active: [5] 9.35 µM | [7] 18.7 µM
inactive: [2] | [3] | [4]

CCn1cc(C(=O)O)c(=O)c2cc(F)c(N3CCNCC3)nc21
inactive: [2] | [3] | [4] | [5] | [7]

O=c1oc2c(O)c(O)cc3c(=O)oc4c(O)c(O)cc1c4c23
inactive: [10] | [2] | [4] | [5]

CNS(=O)(=O)Cc1ccc2[nH]cc(CCN(C)C)c2c1
inactive: [3] | [4] | [6]

COc1ncnc(NS(=O)(=O)c2ccc(N)cc2)c1OC
inactive: [10] | [2] | [4] | [5]

CCOC(=O)[C@H](CCc1ccccc1)N[C@H]1CCc2ccccc2N(CC(=O)O)C1=O
active: [10] 18.7 µM | [2] 14.8 µM | [3] 18.7 µM | [8] 37.2 µM | [4] 20.9 µM | [6] 9.35 µM | [5] 14.8 µM | [7] 23.5 µM

COC(=O)Nc1nc2ccc(C(=O)c3ccccc3)cc2[nH]1
active: [1] 0.743 µM | [4] 2.96 µM | [5] 1.18 µM | [7] 2.64 µM

CNNCc1ccc(C(=O)NC(C)C)cc1
inactive: [2] | [8] | [4] | [6] | [7]
active: [3] 2.96 µM

CNS(=O)(=O)CCc1ccc2[nH]cc(C3CCN(C)CC3)c2c1
inactive: [2]
active: [10] 10.5 µM | [3] 18.7 µM | [4] 2.35 µM | [5] 2.09 µM | [7] 0.0418 µM

CCC(=O)O[C@]1(C(=O)CCl)[C@@H](C)C[C@H]2[C@@H]3CCC4=CC(=O)C=C[C@]4(C)[C@@]3(F)[C@@H](O)C[C@@]21C
inactive: [8] | [4]

CC(C)(C#N)c1cc(Cn2cncn2)cc(C(C)(C)C#N)c1
active: [7] 2.35 µM
inactive: [10] | [2] | [3] | [4] | [5]
